Results filed as inconclusive are left out. Entries that show only a call come without a potency. Activity calls are given as the source filed them. Calls follow the shape of the dose curve; as a rule, active = well fitted cell-killing curve with a large enough effect; inconclusive = small, poorly fitted or top-dose-only effect, or effect the other way; inactive = flat fitted curve, though single readings scatter.
test system: HeLa; assay: Primary qHTS to identify gynecologic anti-cancer compounds using libraries of approved drugs and bioactive compounds (AID 1345084); details: Gynecologic cancer cell panel viability, ATPlite luminescence, 48 h; series mostly up to 57.5 µM; also: nearly all actives have a fitted effect of over 55% in size
Method in brief: (§1)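 ATP-based viability (ATPlite), 1,000 cells/well, 16 h pre-incubation, 48 h compound at 37 C, 5% CO2, 15 min RT before read.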
Potency is read from the fitted curve at half-maximal effect.

| Structure (SMILES) | Potency |
| --- | --- |
| COc1cc(O)c2c(c1)C1OC1C[C@H](O)[C@H](O)C(=O)/C=C\C[C@H](C)OC2=O (some centres undefined) | inactive |
| O=C(Nc1ccccc1Cl)c1cnc2ccc(C3CCNCC3)cn12 | inactive |
| COc1cc(-n2cnc3cc(-c4ccc(Cl)cc4)sc3c2=O)ccc1OCCN1CCCC1 | inactive |
| Cc1nc2ccc(-n3ncc(C(=O)c4cc5ccccc5[nH]4)c3N)cc2[nH]1 | 28.2 µM (active) |
| C/C1=C\CCC2=CC(OC2=O)C(C)(C)/C=C/C1=O (centres undefined) | inactive |
| C=C1C(=O)O[C@@H]2C3=C(C)CCC[C@]3(C)CC[C@@]12O | inactive |
| Nc1ncnc2c1c(-c1ccc(Oc3ccccc3)cc1)nn2[C@@H]1CCCNC1 | inactive |
| C=CC(=O)Nc1ccc2ncnc(Nc3cccc(Br)c3)c2c1 | inactive |

test system: Hek293T; assay: as above; details: Gynecologic cancer cell panel viability, ATPlite luminescence, 48 h, control line for the selectivity index; series mostly up to 57.5 µM
Method in brief: as §1

| Structure (SMILES) | Potency |
| --- | --- |
| COc1c(C)cnc(Cn2cc(C#CCC(C)(C)O)c3c(Cl)nc(N)nc32)c1C | 0.282 µM (active) |
| COc1cccc(-c2cc(F)ccc2C2Cc3nc(N)nc(C)c3C(=O)N2)n1 (centres undefined) | 0.282 µM (active) |
| C=C1C(=O)O[C@@H]2C(OC(=O)/C(C)=C\C)/C(C)=C\C(=O)/C=C(\C)C[C@H](O)[C@@H]12 (some centres undefined) | 11.2 µM (active) |
| CC(C)=CCCC1(C)/C=C/C(OC(=O)C=C(C)C)C(C)(O)/C=C/C(=O)/C(CO)=C\C1 (centres undefined) | 8.91 µM (active) |
| C=CC(=O)N1CCC[C@@H](n2nc(-c3cccc(C(=O)Nc4ccc(C(C)C)c(C)c4)c3)c3c(N)ncnc32)C1 | inactive |
| CC(O)(C(=O)O)C1CCC2(C)C1CCC1(C)C2CCC2C3(C)CCC(O)C(C)(COC4OC(CO)C(O)C(O)C4O)C3CCC21C (centres undefined) | 10 µM (active) |
| N#CC(CCCN1CCC(O)(c2ccc(Cl)cc2)CC1)(c1ccccc1)c1ccccc1 | inactive |
| O=C(Nc1ccccc1Cl)c1cnc2ccc(C3CCNCC3)cn12 | inactive |
| Cc1nc2ccc(-n3ncc(C(=O)c4cc5ccccc5[nH]4)c3N)cc2[nH]1 | 14.1 µM (active) |
| C=CC(=O)Nc1ccc2ncnc(Nc3cccc(Br)c3)c2c1 | inactive |
| COC(=O)N1CCC(n2ncc3c(N4CCOCC4)nc(-c4ccc(NC(=O)NC5CC5)cc4)nc32)CC1 | 0.631 µM (active) |

test system: JEG-3; assay: as above; details: Gynecologic cancer cell panel viability, ATPlite luminescence, 48 h; series mostly up to 57.5 µM
Method in brief: as §1

| Structure (SMILES) | Potency |
| --- | --- |
| O=C1Nc2nc(-c3c(O)cccc3OCC3CC3)cc([C@@H]3CCCNC3)c2CO1 | inactive |
| O=c1ccc2ccc(OCCCCN3CCN(c4cccc5sccc45)CC3)cc2[nH]1 | inactive |
| C=CC(=O)Nc1cccc(Nc2nc(Nc3ccc(OCCOC)cc3)ncc2F)c1 | inactive |
| C=CC(=O)N1CCC[C@@H](n2nc(-c3cccc(C(=O)Nc4ccc(C(C)C)c(C)c4)c3)c3c(N)ncnc32)C1 | inactive |
| O=C(Nc1cccc(C(F)(F)F)c1)Nc1ccc(Br)cc1-c1nn[nH]n1 | inactive |
| C=CS(=O)(=O)NC1CCN(C(=O)CNc2cc(I)c(Cl)cc2OC)CC1 | inactive |
| N#CC(CCCN1CCC(O)(c2ccc(Cl)cc2)CC1)(c1ccccc1)c1ccccc1 | inactive |
| COc1cc(-n2cnc3cc(-c4ccc(Cl)cc4)sc3c2=O)ccc1OCCN1CCCC1 | inactive |
| C=C1C(=O)O[C@@H]2C3=C(C)CCC[C@]3(C)CC[C@@]12O | inactive |
| Nc1ncnc2c1c(-c1ccc(Oc3ccccc3)cc1)nn2[C@@H]1CCCNC1 | inactive |
| Oc1cccc(C2NC(=S)Nc3cccc(F)c32)c1 (centres undefined) | 22.4 µM (active) |
| O=C(Nc1ccc(C(O)(C(F)(F)F)C(F)(F)F)cc1)c1ccc(C(F)(F)F)cc1 | inactive |
| Oc1ccc(-c2cnc3ccc(NCc4ccco4)nn23)cc1 | inactive |
| O=C(Nc1cccc2cccnc12)c1ccc(N2C(=O)[C@@H]3C4C=CC(C4)[C@@H]3C2=O)cc1 | 31.6 µM (active) |
| COC(=O)N1CCC(n2ncc3c(N4CCOCC4)nc(-c4ccc(NC(=O)NC5CC5)cc4)nc32)CC1 | inactive |
